Hits are enriched below; roughly 3.2% of the tested compounds scored in any of these assays.
Tb PYK inh: T. brucei pyruvate kinase inhibition | Potency, µM (series often up to 76.8 µM), hits mostly inhibitors | TbPYK enzyme, Kinase-Glo Plus ATP luminescence, 45 min | 410,000 compounds, 0.12% hits | AID 624173 | Q57TT1; further: nearly all actives have a fitted effect of over 50% in size
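TbPYK + substrate in 50 mM TEA pH 7.2, 100 mM KCl, 10 mM MgCl2, 0.05% BSA, 0.01% Tween-20; cpd pinned; ADP 130 uM final; 45 min RT; Kinase-Glo Plus 10 min; luminescence endpoint.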
Sm TGR block: S. mansoni TGR enzyme inhibition; Q962Y6; purified TGR, DTNB reduction, TNB absorbance 405 nm; Potency, µM (series often up to 114 µM), hits mostly inhibitors; 360,000 compounds, 3% hits; AID 485364; further: nearly all actives have a fitted effect of over 60% in size
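Kinetic colorimetric format: TGR-catalysed, NADPH-driven DTNB reduction monitored via TNB absorbance. Enzyme dispensed at 20 nM; compound exposure 15 min at room temperature before reaction start.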
AMA1 RON2 block: disrupts binding of P. falciparum AMA1 to RON2; AlphaScreen AMA1-biotinylated RON2 peptide binding; AID 720542; 360,000 compounds, 0.2% hits; Potency, µM (doses to about 58.2 µM), hits mostly inhibitors; further: nearly all actives have a fitted effect of over 45% in size
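AMA1 (3D7) with his tag at 25 nM final met compounds first, then biotinylated RON2 peptide at 25 nM; detection used donor plus acceptor beads, 10 µg/mL apiece, read by AlphaScreen after 30 min at room temperature.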
LmPK inh: inhibitors of Leishmania mexicana pyruvate kinase | Q27686 | purified LmPK, Kinase-Glo ATP luminescence, 1 h | Potency, µM (highest dose often 57.5 µM), usual class: inhibitors | 290,000 compounds, 0.37% hits | AID 1721
Target sequence (Q27686 whole entry, looked up): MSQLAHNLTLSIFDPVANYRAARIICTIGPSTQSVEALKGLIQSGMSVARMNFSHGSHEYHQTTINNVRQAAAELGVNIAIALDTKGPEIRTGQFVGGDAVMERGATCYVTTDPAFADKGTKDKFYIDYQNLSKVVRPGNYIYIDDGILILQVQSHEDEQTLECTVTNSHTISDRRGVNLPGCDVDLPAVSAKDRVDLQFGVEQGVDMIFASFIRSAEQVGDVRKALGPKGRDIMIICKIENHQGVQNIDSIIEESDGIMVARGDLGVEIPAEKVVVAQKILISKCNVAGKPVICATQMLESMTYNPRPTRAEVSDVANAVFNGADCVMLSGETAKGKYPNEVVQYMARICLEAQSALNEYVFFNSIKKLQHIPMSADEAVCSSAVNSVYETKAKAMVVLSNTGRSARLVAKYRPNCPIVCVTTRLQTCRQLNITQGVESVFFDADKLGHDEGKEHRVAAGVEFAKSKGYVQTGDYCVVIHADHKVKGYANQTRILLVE
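Pyruvate kinase activity monitored as ATP production (luciferase luminescence). Conditions: 0.1 nM enzyme, 0.5 mM PEP, 0.1 mM ADP, 1 h, RT; normalized against uninhibited and no-enzyme wells.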
RE007 growth inh: less growth of the S. pombe RE007 Vpr strain; S. pombe RE007 Vpr strain, BacTiter-Glo ATP luminescence, 24 h; Potency, µM (series often up to 92.2 µM), hits mostly inhibitors; 360,000 compounds, 0.21% hits; active means well fitted falling curve with a large enough effect; inconclusive means small, poorly fitted or top-dose-only effect; inactive means no such curve, though single readings can be large or run the other way; further: nearly all actives have a fitted effect of over 50% in size
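Fission yeast strain RE007, carrying one chromosomally integrated HIV-1 vpr copy, was seeded at OD 0.01 in PMG+AL medium with 23 nL pinned compound. After 24 h at 30 °C and 99% humidity, viability was read by BacTiter-Glo luminescence.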
Large screens that a line does not name were inactive. Unless noted, the call rests on the fitted dose curve; in most records, active means well fitted curve in the direction sought with a large enough effect; inconclusive means small, poorly fitted or top-dose-only effect, or another doubt; inactive means no such curve, though single readings can be large; an effect the other way counts as inactive or inconclusive.

O=C(CN1C(=O)c2ccccc2C1=O)NC1CCS(=O)(=O)C1 (centres undefined)	none (no result: Sm TGR block, LmPK inh)
CCOc1ccc(NC(=O)CC2C(=O)N(c3cccc(C)c3)C(=O)N2Cc2cccs2)cc1 (centres undefined)	none (no result: AMA1 RON2 block, LmPK inh, RE007 growth inh)
S=c1sc2c(Cl)ncnc2n1-c1ccccc1	Sm TGR block 3.16µM
O=C(CN1C(=O)/C(=C/c2ccco2)SC1=S)NC1CCS(=O)(=O)C1 (centres undefined)	Sm TGR block 20µM
CCOC(=O)CCCCC(=O)c1[nH]c(=O)[nH]c1CSc1nc(C)cc(=O)[nH]1	Sm TGR block 2.5µM, AMA1 RON2 block inconclusive
CCSc1ccc(-c2ccco2)nn1	Sm TGR block 13µM
CCOc1ccc(C(=O)CN2CCN(S(=O)(=O)c3ccc(Cl)cc3)CC2)cc1	Sm TGR block 32µM
CNC(=O)c1c(NC(=O)C(C)C)sc2c1CCC2	Sm TGR block 45µM
Cn1ccc2cc(-c3ccc4ncnc(NCc5cccnc5)c4c3)ccc21	none (no result: Tb PYK inh, AMA1 RON2 block, LmPK inh, RE007 growth inh)
O=C(NC1CC1)C1CCN(S(=O)(=O)c2cc([N+](=O)[O-])ccc2Cl)CC1	Sm TGR block inconclusive, AMA1 RON2 block inconclusive (no result: LmPK inh)
O=C(CCCN1C(=O)/C(=C/c2ccccc2)SC1=S)Nc1ccc(C(=O)O)c(O)c1	none
CSc1ccc(-c2ccco2)nn1	Sm TGR block 10µM, LmPK inh inconclusive
CC(C(=O)Nc1ccc(C(=O)O)c(O)c1)N1C(=O)/C(=C\c2ccco2)SC1=S (centres undefined)	Tb PYK inh inconclusive, Sm TGR block 7.1µM
CCCCn1cc(S(=O)(=O)c2ccc(CC)cc2)c(=O)c2cc(F)c(N3CCOCC3)cc21	none (no result: AMA1 RON2 block, LmPK inh, RE007 growth inh)
N/C(=N\OC(=O)c1ccc(Cl)cc1)c1nonc1N	LmPK inh 13µM
O=C(/C=C/c1ccco1)Nc1ccccc1N1CCCCC1	Sm TGR block 45µM
CN(CC(=O)Nc1ccc(N2CCOCC2)cc1)C(=O)CCc1ccccc1Cl	Sm TGR block 35µM (no result: LmPK inh)
CCCC1=C(C(=O)OCC)C(c2ccc(OC)c(CSc3ccccn3)c2)C(C#N)=C(N)O1 (centres undefined)	Sm TGR block 32µM, RE007 growth inh inconclusive
CCOC(=O)CCCCC(=O)c1[nH]c(=O)[nH]c1CSc1nc(C)cc(C)n1	none
CC(=O)c1ccc(OC(=O)COc2ccccc2Cl)cc1	Sm TGR block 40µM
Cc1ccc(NC(=O)c2cc(-n3cnnc3)ccc2Cl)cc1	none
CC(C)CC(C(=O)Nc1cccc(O)c1)N1C(=O)c2ccccc2C1=O (centres undefined)	none
Cc1ccc(-c2csc(NC(=O)C3CSC4(C)CCC(=O)N34)n2)cc1 (centres undefined)	Sm TGR block 56µM (no result: LmPK inh)
Oc1cc2c(cc1CN1CCN(c3ncccn3)CC1)OCO2	Sm TGR block 1µM
Cc1c(C(=O)NC2CC2)oc2ccccc12	none (no result: LmPK inh)
Cc1occc1-c1nnc(SCC(=O)N2CCc3ccccc32)o1	Sm TGR block 25µM
O=[N+]([O-])c1cc([N+](=O)[O-])c2cc3ccccc3nc2c1	Sm TGR block 3.55µM, RE007 growth inh inconclusive
CSc1ccccc1NC(=O)CN(C)Cc1c(O)ccc2ccccc12	Sm TGR block 0.79µM
COC(=O)c1ccc(C(C2C(=O)CC(C)(C)CC2=O)C2C(=O)CC(C)(C)CC2=O)cc1	Sm TGR block inconclusive
CC(C)CC(C(=O)Nc1oc(-c2ccco2)c(-c2ccco2)c1C#N)N1C(=O)c2ccccc2C1=O (centres undefined)	Sm TGR block 56µM
CN(Cc1nc(Cc2ccccc2F)no1)[C@@H]1CS(=O)(=O)C[C@H]1O	none
O=C(CCCN1C(=O)/C(=C/c2ccco2)SC1=S)Nc1cccc(C(=O)O)c1	none
Cc1nn(-c2ccccc2)c(C)c1C(=O)OCC(=O)NCc1ccco1	Sm TGR block 18µM
C=CCOC(=O)C1=C(C)OC(N)=C(C#N)C1c1ccc(OC)c(CSc2ccccn2)c1 (centres undefined)	none
Cc1ccccc1N(Cc1cc(=O)[nH]c2ccccc12)C(=O)CCl	Sm TGR block 14µM (no result: Tb PYK inh, AMA1 RON2 block, RE007 growth inh)
Cc1nn(C)cc1-c1n[nH]c(=S)n1-c1ccc(Cl)cc1	Tb PYK inh inconclusive, LmPK inh 7.9µM
CNC(=O)COC(=O)c1ccccc1C(=O)c1ccc(Cl)c([N+](=O)[O-])c1	Sm TGR block 35µM
Cc1oc(-c2ccccc2F)nc1CS(=O)CC(=O)NC(C)C (centres undefined)	Sm TGR block 14.1µM (no result: AMA1 RON2 block, LmPK inh, RE007 growth inh)
CCc1nnc2c(Nc3cc(OC)c(Cl)cc3OC)nc3ccccc3n12	none (no result: AMA1 RON2 block, LmPK inh, RE007 growth inh)
CC(=C\c1ccco1)/C=C1/SC(=S)N(CC(=O)O)C1=O	Sm TGR block 40µM
CCNC(=S)Nc1cc(OC)c(NC(=O)c2ccco2)cc1OC	Sm TGR block inconclusive
Cc1ccccc1NC(=O)c1ccc(CNS(=O)(=O)c2ccc3c(c2)C(C)(C)C(=O)N3C)cc1	none (no result: AMA1 RON2 block, LmPK inh, RE007 growth inh)
COc1ccc(Br)cc1C1CC(=O)N2CN(Cc3ccccc3)CSC2=C1C#N (centres undefined)	Tb PYK inh inconclusive
Nc1nonc1-c1nc2ccccc2n1CC(=O)Nc1ccccc1	none
O=C(Cn1ncc(Cl)c(Cl)c1=O)NC1CCCCC1	Sm TGR block 25µM (no result: LmPK inh)
CC1CCN(c2oc(-c3cccs3)nc2S(=O)(=O)c2ccc(Cl)cc2)CC1	none (no result: AMA1 RON2 block, LmPK inh, RE007 growth inh)
COc1cc(/C=C(\NC(C)=O)C(=O)NC(C)(C)C)ccc1OC(C)=O	none
O=C(O)/C(=C\c1ccco1)NC(=O)c1ccco1	Sm TGR block inconclusive
O=[N+]([O-])c1cccc(/C=N/Nc2nccnc2Cl)c1	LmPK inh 14.1µM
CC1CCc2nn(CC(=O)Nc3ccccc3Cl)cc2C1 (centres undefined)	none (no result: AMA1 RON2 block, LmPK inh, RE007 growth inh)
N=c1c[n+](N2CCOCC2)[n-]o1	Sm TGR block 22µM
Cc1cc(C)cc(OCC(=O)N/N=C/c2ccco2)c1	none
CCc1oc2ccccc2c1C(=O)CCN1CCCCC1	Sm TGR block 7.94µM, RE007 growth inh inconclusive
Cc1cccc(NC(c2ccc(C)s2)c2ccc3ccc(C)nc3c2O)n1 (centres undefined)	Sm TGR block 44.7µM, RE007 growth inh inconclusive
CCOC(=O)c1ccc(CN(Cc2ccccc2C)S(=O)(=O)c2ccc(F)c(C)c2)cc1	none (no result: AMA1 RON2 block, LmPK inh, RE007 growth inh)
COCCOC(=O)C1=C(C)NC(=O)NC1c1cn(-c2ccccc2)nc1-c1ccccc1 (centres undefined)	none (no result: AMA1 RON2 block, LmPK inh, RE007 growth inh)
CO/N=C(\C(=O)N[C@@H]1C(=O)N2C(C(=O)[O-])=C(C[n+]3cccc4c3CCC4)CS[C@H]12)c1csc(N)n1	none (no result: Sm TGR block, AMA1 RON2 block, LmPK inh, RE007 growth inh)
COc1ccc(-c2nn(CCC#N)cc2C=C(C#N)C#N)cc1	Sm TGR block 25µM
NC(=O)CSc1nnc2ccc(-c3ccco3)nn12	Sm TGR block inconclusive
CC1CCN(C(=O)CN2CCSc3ccccc32)CC1	none (no result: AMA1 RON2 block, LmPK inh, RE007 growth inh)
O=C(/C=C/c1ccccn1)c1cc(Cl)cc(Cl)c1O	Sm TGR block 40µM
CCOc1ccc(-c2cccc(NS(=O)(=O)c3c(C)cc(C)cc3C)c2)nn1	none (no result: AMA1 RON2 block, LmPK inh, RE007 growth inh)

Screening results from PubChem.
